In PubChem BioAssay:

Experiment: small molecules captured by biotinylated probe aFST – biochemical, small-molecule microarray, fluorescence 635/667, stem cell growth factor project, primary screen (AID 1086);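 further: score merges 667 nm fluorescence with signal-to-noise of each printed compound spot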
Conditions: higher = more signal

First: Cc1ccc(S[C@]2(C(=O)O)CC(=O)N(Cc3ccccc3Cl)[C@@H]2c2ccc(CO)cc2I)cc1
Second: COCCCNC(=O)[C@@]1(Sc2ccc(C)cc2)CC(=O)N(C2CCCCC2)[C@@H]1c1ccc(CO)cc1
The composite z-score of the first is higher: 0.415 for the first, -0.37 for the second.

Compared with `COCC1=C2[C@@H](CCc3ccccc3)OB(O)C[C@@H]2[C@@H]2C(=O)C=CC(=O)[C@@H]2C1`, `CCOc1cc(C(O)C2C=CC3C(=O)N(C)C(=O)C3N2Nc2ccccc2)ccc1O` (stereo unspecified) is higher in composite z-score: 0.182 for the first, 0.472 for the second.

Going from `COc1ccc([Si](C)(C)[C@@H]2[C@@H](CCn3cc([C@H](O)c4ccccc4)nn3)O[C@]3(C(=O)N(Cc4ccc(N5CCC5=O)cc4)c4ccccc43)[C@H]2C)cc1` to `C=CCOC(=O)[C@H]1[C@@H]2C(=O)O[C@@H](c3ccccc3)[C@@H](c3ccccc3)N2[C@@H](c2ccc(OCCOC(=O)[C@@H]3C[C@@H]4C(=O)N[C@@H](CCCCN(C)C)C(=O)N4[C@@H]3c3ccc(O)cc3)cc2)[C@]12C(=O)Nc1ccccc12`, the composite z-score rises from -0.201 to 0.29.

First: C=C(C(=O)CC[C@@H](OC(C)=O)c1ccc(CO)o1)C(C)C
Second: CC(=O)NCCCC[C@@H]1NC(=O)[C@@H]2C[C@H](C(=O)NCCCC[N+](C)(C)C)[C@H](c3ccc(O)cc3)N2C1=O
The composite z-score of the first is lower: -0.105 for the first, 0.177 for the second.

Going from `CCOC(=O)C1CCCCN1` (stereo unspecified) to `CCCC[C@@H]1C[C@H]1[C@@H](NC(=O)c1cccs1)c1ccc(C(F)(F)F)cc1`, the composite z-score falls from 0.74 to 0.0353.

Experiment: binders of probe aHhip on microarray, primary screen, stem cell growth factor project, biochemical, small-molecule microarray, fluorescence 635/667 (AID 1087);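 further: score merges spot fluorescence at 667nm with spot signal to noise ratio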
Conditions: higher = more signal

Compared with `[N-]=[N+]=Nc1ccccc1[C@H]1OC(c2ccc(OCCCO)cc2)=N[C@@]1(Cc1ccccc1)C(=O)N1CCCCC1`, `CN(C)C(=O)[C@]1(CCS(=O)(=O)c2ccccc2)N=C(c2ccc(OCCCO)cc2)O[C@@H]1c1ccccc1N=[N+]=[N-]` is higher in composite z-score: -0.0994 for the first, 0.155 for the second.

Compared with `CCCNC(=O)[C@@]1(c2ccc([N+](=O)[O-])cc2)CC(=O)N(C2CCCCC2)[C@@H]1c1ccc(CO)cc1`, `COCCCNC(=O)[C@@]1(Sc2ccc(C)cc2)CC(=O)N(C2CCCCC2)[C@@H]1c1ccc(CO)cc1` is lower in composite z-score: 0.113 for the first, -0.191 for the second.

First: CN1C(=O)C2C=CC(C(O)c3ccccn3)N(N(c3ccccc3)c3ccccc3)C2C1=O (stereo unspecified)
Second: CCOc1cc(C(O)C2C=CC3C(=O)N(C)C(=O)C3N2Nc2ccccc2)ccc1O (stereo unspecified)
The composite z-score of the first is higher: 0.245 for the first, 0.24 for the second.

First: COCCOC(=O)N1C(=O)[C@@]2(c3cc(C#CC4=CCCCC4)ccc31)[C@H](c1ccc(O)cc1)N1[C@H](c3ccccc3)[C@H](c3ccccc3)OC(=O)[C@H]1[C@@H]2C(=O)N1CCN(c2ncccn2)CC1
Second: O=C1O[C@H](c2ccccc2)[C@H](c2ccccc2)N2[C@H]1[C@@H](C(=O)O)[C@]1(C(=O)Nc3ccc(C#CC4=CCCCC4)cc31)[C@H]2c1ccc(O)cc1
The composite z-score of the first is lower: -0.277 for the first, -0.121 for the second.

Compared with `C[N+](C)(C)CCCCCCNC(=O)[C@H]1C[C@H]2C(=O)N[C@@H](Cc3ccccc3)C(=O)N2[C@H]1c1ccc(O)cc1`, `O=C(CS)NCCCCCCNC(=O)[C@H]1C[C@H]2C(=O)N[C@@H](Cc3ccccc3)C(=O)N2[C@H]1c1ccc(O)cc1` is lower in composite z-score: 0.0373 for the first, -0.928 for the second.

Going from `O=C1NC(=O)C2C1C=CC(C(O)c1cccc3ccccc13)N2Nc1ccc(Cl)cc1Cl` (stereo unspecified) to `CN(C)c1ccc(C(O)C2C=CC3C(=O)N(c4ccccc4)C(=O)C3N2Nc2ccc([N+](=O)[O-])cc2)cc1` (stereo unspecified), the composite z-score rises from -0.0994 to 0.0373.

First: COC(=O)[C@@]1(Cc2ccc(F)cc2)[C@H]2c3cc(C(=O)N4CCCC4)n(CCc4ccc(O)c(O)c4)c3C[C@H]2CN1C(=O)c1ccccc1
Second: COC(=O)[C@@]1(Cc2ccc(OC)cc2)[C@H]2c3cc(C(=O)N4CCCC4)n(Cc4c(-c5ccccc5)noc4C)c3C[C@H]2CN1C(=O)c1ccccc1
The composite z-score of the first is higher: 2.44 for the first, 1.79 for the second.

Compared with `C#CCN([C@@H](Cc1ccc(O)cc1)C(=O)OC)[C@@H](/C=C/C1CC1)[C@H](O)Cc1ccccc1`, `CC(C)Cc1ccc(CN2CC[C@@H](NC(=O)Nc3ccccc3)C2)cc1` is higher in composite z-score: -0.337 for the first, 0.0505 for the second.

Going from `CCOC(=O)c1ccc(NC(=O)O[C@H]2[C@H](OC(=O)Nc3ccc4c(c3)OCO4)[C@@H](OC(=O)Nc3ccc4c(c3)OCO4)[C@@H](OC)O[C@@H]2CO)cc1` to `COC(=O)[C@@]1(Cc2ccccc2)[C@H]2c3cc(C(=O)N(C)C)n(CCc4ccc(O)c(OC)c4)c3C[C@H]2CN1C(=O)c1ccccc1`, the composite z-score rises from -0.318 to 2.09.

Going from `O=c1n(-c2ccccc2)c(=O)n2n1CC(COc1ccccc1)=C([C@H](O)CCc1ccccc1)[C@@H]2CO` to `COc1ccc([Si](C)(C)[C@@H]2[C@@H](CCn3cc([C@H](O)c4ccccc4)nn3)O[C@]3(C(=O)N(Cc4ccc(N5CCC5=O)cc4)c4ccccc43)[C@H]2C)cc1`, the composite z-score falls from -0.318 to -0.503.

Compared with `COc1ccc([Si](C)(C)[C@@H]2[C@@H](CC(=O)N3Cc4ccccc4C[C@H]3CO)O[C@]3(C(=O)N(Cc4cccc(N5C(=O)c6cccc7cccc5c67)c4)c4ccccc43)[C@H]2C)cc1`, `COc1cc2c(cc1OC)CN(C(=O)[C@@H]1[C@H]3C(=O)O[C@H](c4ccccc4)[C@H](c4ccccc4)N3[C@H](c3ccc(OCCO)cc3)[C@@]13C(=O)Nc1ccccc13)CC2` is lower in composite z-score: 0.0505 for the first, 0.0139 for the second.

Going from `COC(=O)[C@@]1(Cc2ccccc2)[C@H]2c3cc(C(=O)N(C)C)n(CCN4CNCC4=O)c3C[C@H]2CN1C(=O)c1ccccc1` to `COCCCNC(=O)[C@@]1(Cc2ccccc2N=[N+]=[N-])N=C(c2ccc(OCCCO)cc2)O[C@H]1c1ccccc1`, the composite z-score falls from 0.478 to 0.212.

First: C=C(C)c1cc2c(c(CCCCCC)n1)[Si](C(C)C)(C(C)C)OC2
Second: C=C(C(=O)CC[C@@H](OC(C)=O)c1ccc(CO)o1)C(C)C
The composite z-score of the first is lower: 0.0201 for the first, 0.0749 for the second.

Compared with `O=C1O[C@@H](c2ccccc2)[C@@H](c2ccccc2)N2[C@@H](c3ccc(O)cc3)[C@]3(C(=O)Nc4ccc(C#CC5(O)CCCCCC5)cc43)[C@@H](C(=O)NC[C@H](O)c3ccccc3)[C@H]12`, `O=C1O[C@H](c2ccccc2)[C@H](c2ccccc2)N2[C@H]1[C@@H](C(=O)Nc1nc3ccccc3s1)[C@]1(C(=O)Nc3ccc(C#CCCO)cc31)[C@H]2c1ccc(O)cc1` is higher in composite z-score: -0.236 for the first, -0.0581 for the second.

Going from `O=C1OCC=C[C@H]2OC34C=CCN(c5ccc(Cl)cc5)C(=O)[C@H]3N(CCO)C(=O)[C@@H]4[C@@H]12` (stereo partly specified) to `Cc1ccc(S[C@]2(C(=O)O)CC(=O)N(Cc3ccccc3Cl)[C@@H]2c2ccc(CO)cc2I)cc1`, the composite z-score falls from -0.137 to -0.624.

Compared with `C=CCC(OC(C)=O)[C@@H]1[C@@H](N(Cc2cc3ccccc3o2)C(=O)c2ccc(-c3ccccc3)cc2)c2cc(OCCCO)ccc2N1C(=O)c1ccc2ccccc2c1` (stereo partly specified), `C=CCOC(=O)[C@H]1[C@@H]2C(=O)O[C@@H](c3ccccc3)[C@@H](c3ccccc3)N2[C@@H](c2ccc(OCCOC(=O)[C@@H]3C[C@@H]4C(=O)N[C@@H](CCCCN(C)C)C(=O)N4[C@@H]3c3ccc(O)cc3)cc2)[C@]12C(=O)Nc1ccccc12` is higher in composite z-score: -0.214 for the first, 0.0623 for the second.

Compared with `COCC1=C2[C@@H](CCc3ccccc3)OB(O)C[C@@H]2[C@@H]2C(=O)C=CC(=O)[C@@H]2C1`, `CCCC[C@@H]1C[C@H]1[C@@H](NC(=O)c1cccs1)c1ccc(C(F)(F)F)cc1` is higher in composite z-score: -0.0708 for the first, 0.948 for the second.

Going from `CC(=O)NCCCC[C@@H]1NC(=O)[C@@H]2C[C@H](C(=O)NCCCC[N+](C)(C)C)[C@H](c3ccc(O)cc3)N2C1=O` to `CCOC(=O)C1CCCCN1` (stereo unspecified), the composite z-score rises from 0.224 to 1.96.
